Several values for one entry are separate records, joined by “and”; a condition that tells them apart may be missing. Equal values may be shown once. Among all 5,500 compounds or so, about 2,000 (36%) were called active. Inconclusive results (about 18%) are left out. Cut-off read from the data, not from the text of the source: active = normalized growth mostly below about 0.91 (no sharp cut-off); inconclusive = no clear call, values can overlap the other calls; inactive = mostly above about 0.92. The list shows a part of the results.
Experiment: chemical genetic growth profiling, strain panel (AID 1159580);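 note: tested at 20 µM; growth read once vehicle control cultures reached saturation at 30 °C; 1 = growth at the plate median or of vehicle wells; lower values mean less growth of the strain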
Conditions: S. cerevisiae deletion strains, growth OD

Measured: normalized growth

Nc1ncnc2c1ncn2[C@@H]1O[C@H](CO)[C@@H](O)[C@H]1O
inactive: locus YAL021C, strain ccr4, hits give low values 0.97 | locus YAL026C, strain drs2, hits give low values 0.989 | locus YAL030W, strain snc1, hits give low values 0.995 | locus YBL061C, strain skt5, hits give low values 0.98 | locus YBR009C, strain hhf1, hits give low values 0.987 | locus YBR021W, strain FUR4, hits give low values 1.13 | locus YBR023C, strain chs3, hits give low values 0.972 | locus YBR171W, strain sec66, hits give low values 0.968 | locus YBR229C, strain ROT2, hits give low values 0.951 | locus YBR231C, strain swc5, hits give low values 1 | locus YBR279W, strain paf1, hits give low values 0.991 | locus YCL011C, strain gbp2, hits give low values 0.975 | locus YCL016C, strain dcc1, hits give low values 0.953 | locus YCL029C, strain bik1, hits give low values 0.972 | locus YCL061C, strain MRC1, hits give low values 0.966 | locus YCL069W, strain vba3, hits give low values 0.985 | locus YCR088W, strain abp1, hits give low values 0.994 | locus YDL005C, strain med2, hits give low values 0.992 | locus YDL035C, strain GPR1, hits give low values 0.987 | locus YDL040C, strain nat1, hits give low values 0.99 | locus YDL074C, strain BRE1, hits give low values 1.02 | locus YDL101C, strain DUN1, hits give low values 0.97 | locus YDL134C, strain PPH21, hits give low values 0.983 | locus YDL185W, strain tfp1, hits give low values 0.955 | locus YDL192W, strain arf1, hits give low values 0.982 | locus YDR001C, strain nth1, hits give low values 0.986 | locus YDR069C, strain doa4, hits give low values 1.02 | locus YDR101C, strain arx1, hits give low values 1.03 | locus YDR137W, strain rgp1, hits give low values 0.96 | locus YDR159W, strain sac3, hits give low values 0.994 | locus YDR162C, strain NBP2, hits give low values 0.948 | locus YDR195W, strain ref2 1.01 | locus YDR297W, strain sur2, hits give low values 0.985 | locus YDR318W, strain mcm21, hits give low values 0.973 | locus YDR334W, strain swr1, hits give low values 0.986 | locus YDR335W, strain msn5, hits give low values 0.987 | locus YDR388W, hits give low values 0.948 | locus YDR392W, strain spt3, hits give low values 0.904 | locus YDR502C, strain sam2, hits give low values 0.997 | locus YEL003W, strain gim4, hits give low values 0.994 | locus YEL037C, strain rad23, hits give low values 0.99 | locus YEL061C, strain CIN8 (second series), hits give low values 0.987 | locus YEL061C, strain CIN8, hits give low values 0.986 | locus YER015W, strain faa2, hits give low values 0.986 | locus YER016W, strain bim1, hits give low values 0.997 | locus YER110C, hits give low values 0.975 | locus YER111C, strain swi4, hits give low values 0.977 | locus YER155C, strain BEM2 (second series), hits give low values 1.01 | locus YER155C, strain BEM2, hits give low values 0.974 | locus YER167W, strain BCK2, hits give low values 0.988 | locus YFR010W, strain ubp6, hits give low values 0.99 | locus YGL078C, strain dbp3, hits give low values 0.986 | locus YGL086W, strain mad1, hits give low values 1.03 | locus YGL167C, strain pmr1, hits give low values 0.981 | locus YGL173C, strain kem1, hits give low values 0.98 | locus YGL227W, strain vid30, hits give low values 0.987 | locus YGL240W, strain doc1, hits give low values 0.989 | locus YGL248W, strain PDE1, hits give low values 0.979 | locus YGL253W, strain hxk2, hits give low values 0.988 | locus YGR135W, strain pre9, hits give low values 0.975 | locus YGR229C, strain SMI1, hits give low values 1 | locus YGR252W, strain gcn5, hits give low values 0.959 | locus YHR013C, strain ard1, hits give low values 0.955 | locus YHR027C, strain rpn1, hits give low values 0.981 | locus YHR030C, strain SLT2, hits give low values 0.994 and 1.01 | locus YHR079C, strain IRE1 (second series), hits give low values 0.982 | locus YHR079C, strain IRE1, hits give low values 1.03 | locus YHR094C, strain hxt1, hits give low values 0.97 | locus YHR129C, strain ARP1, hits give low values 0.995 | locus YHR142W, strain chs7, hits give low values 0.939 | locus YHR200W, strain rpn10, hits give low values 0.986 | locus YIL066C, strain RNR3, hits give low values 0.978 | locus YIL073C, strain SPO22, hits give low values 0.947 | locus YIL125W, strain kgd1, hits give low values 0.98 | locus YIR030C, strain dcg1, hits give low values 0.976 | locus YJL092W, strain hpr5, hits give low values 0.984 | locus YJL095W, strain BCK1 (second series), hits give low values 0.987 | locus YJL095W, strain BCK1, hits give low values 0.983 and 1.02 | locus YJL115W, strain asf1, hits give low values 0.987 | locus YJL129C, strain trk1, hits give low values 0.972 | locus YJL134W, strain LCB3, hits give low values 0.985 | locus YJL154C, strain vps35, hits give low values 0.999 | locus YJL164C, strain tpk1, hits give low values 0.981 | locus YJL166W, strain qcr8, hits give low values 0.969 | locus YJL168C, strain set2, hits give low values 0.99 | locus YJL187C, strain SWE1 (second series), hits give low values 0.968 | locus YJL187C, strain SWE1, hits give low values 0.992 | locus YJR043C, strain POL32, hits give low values 0.992

From PubChem BioAssay AID1159580 (chemical genetic matrix, 2015)
